The values that follow come from the supplement of paper PMC10849652.

About 7,900 targets were measured; listed, in parts, are those with a hit and a random draw of the rest. About 0.6% of all pairs of compound and target were hits. Unmarked numbers belong to inactive results.

Chain of UniProt P22830 (P22830 whole entry, looked up): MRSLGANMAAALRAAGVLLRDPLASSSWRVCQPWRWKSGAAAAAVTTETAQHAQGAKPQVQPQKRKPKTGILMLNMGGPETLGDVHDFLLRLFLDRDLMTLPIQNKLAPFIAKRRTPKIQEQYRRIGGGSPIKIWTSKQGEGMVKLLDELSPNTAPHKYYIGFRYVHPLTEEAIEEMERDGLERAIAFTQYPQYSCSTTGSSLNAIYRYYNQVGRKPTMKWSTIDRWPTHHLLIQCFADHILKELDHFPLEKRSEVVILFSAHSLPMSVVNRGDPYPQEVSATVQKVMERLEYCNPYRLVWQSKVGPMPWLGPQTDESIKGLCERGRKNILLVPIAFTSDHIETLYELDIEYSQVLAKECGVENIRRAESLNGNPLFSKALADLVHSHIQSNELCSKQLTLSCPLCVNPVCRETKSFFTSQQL
Chain of UniProt P23434 (P23434 whole entry, looked up): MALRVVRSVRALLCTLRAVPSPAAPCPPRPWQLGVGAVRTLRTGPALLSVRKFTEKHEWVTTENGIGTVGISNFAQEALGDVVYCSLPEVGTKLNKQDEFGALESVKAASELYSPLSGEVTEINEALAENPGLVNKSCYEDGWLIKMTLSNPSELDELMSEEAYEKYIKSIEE
Chain of UniProt Q53R41 (Q53R41 whole entry, looked up): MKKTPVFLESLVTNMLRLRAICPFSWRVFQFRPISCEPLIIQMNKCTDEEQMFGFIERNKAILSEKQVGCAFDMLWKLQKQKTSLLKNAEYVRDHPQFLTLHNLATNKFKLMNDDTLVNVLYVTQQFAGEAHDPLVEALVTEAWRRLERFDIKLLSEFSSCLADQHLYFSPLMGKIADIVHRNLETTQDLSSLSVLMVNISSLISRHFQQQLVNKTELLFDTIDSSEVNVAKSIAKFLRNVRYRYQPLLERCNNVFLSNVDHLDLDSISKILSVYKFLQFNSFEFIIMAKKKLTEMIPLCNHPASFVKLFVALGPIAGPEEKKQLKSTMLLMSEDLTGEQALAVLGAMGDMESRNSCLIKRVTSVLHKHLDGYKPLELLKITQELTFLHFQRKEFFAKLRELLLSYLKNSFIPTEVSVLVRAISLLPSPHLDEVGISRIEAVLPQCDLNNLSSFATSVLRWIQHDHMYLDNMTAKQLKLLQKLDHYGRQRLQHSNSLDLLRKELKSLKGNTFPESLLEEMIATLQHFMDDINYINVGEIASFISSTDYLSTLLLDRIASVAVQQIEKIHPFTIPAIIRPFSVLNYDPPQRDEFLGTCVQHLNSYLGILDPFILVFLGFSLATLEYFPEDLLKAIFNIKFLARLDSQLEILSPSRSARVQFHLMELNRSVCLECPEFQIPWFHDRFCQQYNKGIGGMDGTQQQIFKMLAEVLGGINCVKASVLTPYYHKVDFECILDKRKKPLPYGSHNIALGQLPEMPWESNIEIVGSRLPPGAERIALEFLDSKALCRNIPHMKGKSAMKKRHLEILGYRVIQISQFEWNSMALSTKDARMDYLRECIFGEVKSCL
Chain of UniProt Q96I24 (Q96I24 whole entry, looked up): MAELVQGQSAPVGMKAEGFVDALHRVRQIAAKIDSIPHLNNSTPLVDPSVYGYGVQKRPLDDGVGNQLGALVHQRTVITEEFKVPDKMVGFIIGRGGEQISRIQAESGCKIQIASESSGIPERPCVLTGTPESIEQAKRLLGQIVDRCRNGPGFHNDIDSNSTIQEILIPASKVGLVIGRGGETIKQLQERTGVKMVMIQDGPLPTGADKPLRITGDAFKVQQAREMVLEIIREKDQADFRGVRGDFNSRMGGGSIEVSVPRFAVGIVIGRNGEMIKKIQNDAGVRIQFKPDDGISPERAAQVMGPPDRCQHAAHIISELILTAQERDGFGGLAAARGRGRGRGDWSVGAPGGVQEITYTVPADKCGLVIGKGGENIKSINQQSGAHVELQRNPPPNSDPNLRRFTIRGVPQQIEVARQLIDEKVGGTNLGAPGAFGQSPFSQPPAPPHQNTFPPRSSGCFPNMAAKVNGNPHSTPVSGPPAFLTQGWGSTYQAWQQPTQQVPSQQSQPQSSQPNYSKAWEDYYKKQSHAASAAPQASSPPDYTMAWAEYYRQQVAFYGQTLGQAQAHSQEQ
Chain of UniProt Q8WUI4 (Q8WUI4 whole entry, looked up): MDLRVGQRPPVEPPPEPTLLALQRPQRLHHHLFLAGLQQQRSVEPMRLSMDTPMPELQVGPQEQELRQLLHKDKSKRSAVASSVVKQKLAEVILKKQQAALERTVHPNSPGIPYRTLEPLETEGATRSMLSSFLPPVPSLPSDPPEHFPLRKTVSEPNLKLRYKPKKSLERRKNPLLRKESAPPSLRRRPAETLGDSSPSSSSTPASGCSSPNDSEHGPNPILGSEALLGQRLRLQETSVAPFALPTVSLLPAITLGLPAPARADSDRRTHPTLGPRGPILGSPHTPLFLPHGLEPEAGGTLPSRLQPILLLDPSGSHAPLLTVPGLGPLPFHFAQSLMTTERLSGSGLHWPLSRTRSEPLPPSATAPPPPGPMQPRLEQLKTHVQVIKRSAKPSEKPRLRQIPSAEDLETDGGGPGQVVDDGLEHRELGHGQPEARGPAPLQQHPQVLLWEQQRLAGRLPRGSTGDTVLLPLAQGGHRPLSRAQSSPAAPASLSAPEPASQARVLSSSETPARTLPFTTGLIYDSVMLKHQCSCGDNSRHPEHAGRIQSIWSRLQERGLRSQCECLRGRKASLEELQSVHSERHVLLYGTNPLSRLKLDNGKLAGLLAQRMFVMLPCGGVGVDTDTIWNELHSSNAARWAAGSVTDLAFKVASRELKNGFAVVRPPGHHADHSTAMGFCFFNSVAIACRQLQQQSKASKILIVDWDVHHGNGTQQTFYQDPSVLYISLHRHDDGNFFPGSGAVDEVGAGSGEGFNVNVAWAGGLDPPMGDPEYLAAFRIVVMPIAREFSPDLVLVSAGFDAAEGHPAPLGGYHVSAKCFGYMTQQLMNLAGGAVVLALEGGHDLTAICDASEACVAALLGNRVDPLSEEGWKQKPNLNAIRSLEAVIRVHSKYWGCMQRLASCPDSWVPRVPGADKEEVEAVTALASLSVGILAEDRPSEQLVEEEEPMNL
Chain of UniProt P30711 (P30711 whole entry, looked up): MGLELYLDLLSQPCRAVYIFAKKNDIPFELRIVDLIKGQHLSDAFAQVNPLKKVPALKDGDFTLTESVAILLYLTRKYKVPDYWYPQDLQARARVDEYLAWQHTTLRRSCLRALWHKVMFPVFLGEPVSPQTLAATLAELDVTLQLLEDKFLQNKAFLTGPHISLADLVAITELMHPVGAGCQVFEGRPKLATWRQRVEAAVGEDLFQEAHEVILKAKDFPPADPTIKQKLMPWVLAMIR
Chain of UniProt Q92769 (Q92769 whole entry, looked up): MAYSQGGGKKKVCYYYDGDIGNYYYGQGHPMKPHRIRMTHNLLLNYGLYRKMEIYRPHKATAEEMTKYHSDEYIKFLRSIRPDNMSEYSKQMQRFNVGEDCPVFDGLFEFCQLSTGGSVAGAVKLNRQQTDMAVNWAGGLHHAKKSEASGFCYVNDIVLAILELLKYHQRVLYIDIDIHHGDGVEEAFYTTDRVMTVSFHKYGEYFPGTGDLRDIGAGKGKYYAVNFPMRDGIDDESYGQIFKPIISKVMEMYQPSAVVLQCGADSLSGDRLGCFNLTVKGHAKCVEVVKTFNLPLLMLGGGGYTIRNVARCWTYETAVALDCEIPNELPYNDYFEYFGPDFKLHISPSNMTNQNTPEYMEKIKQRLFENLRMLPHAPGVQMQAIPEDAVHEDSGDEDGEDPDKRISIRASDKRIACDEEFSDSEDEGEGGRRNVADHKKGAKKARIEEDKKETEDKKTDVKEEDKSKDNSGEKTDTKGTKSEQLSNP
Chain of UniProt P04066 (P04066 whole entry, looked up): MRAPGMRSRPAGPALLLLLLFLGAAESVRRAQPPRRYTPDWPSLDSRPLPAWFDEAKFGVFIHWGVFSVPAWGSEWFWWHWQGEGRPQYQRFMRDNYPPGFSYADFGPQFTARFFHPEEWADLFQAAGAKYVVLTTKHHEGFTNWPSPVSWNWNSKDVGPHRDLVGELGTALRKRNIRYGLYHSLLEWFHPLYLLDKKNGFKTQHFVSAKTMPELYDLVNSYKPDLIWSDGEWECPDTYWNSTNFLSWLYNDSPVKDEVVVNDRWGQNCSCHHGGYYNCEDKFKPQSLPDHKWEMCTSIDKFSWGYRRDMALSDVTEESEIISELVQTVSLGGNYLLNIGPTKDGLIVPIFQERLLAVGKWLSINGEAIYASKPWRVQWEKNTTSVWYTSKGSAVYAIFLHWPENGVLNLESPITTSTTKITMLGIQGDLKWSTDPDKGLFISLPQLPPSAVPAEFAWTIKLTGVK
Chain of UniProt Q86VQ1 (Q86VQ1 whole entry, looked up): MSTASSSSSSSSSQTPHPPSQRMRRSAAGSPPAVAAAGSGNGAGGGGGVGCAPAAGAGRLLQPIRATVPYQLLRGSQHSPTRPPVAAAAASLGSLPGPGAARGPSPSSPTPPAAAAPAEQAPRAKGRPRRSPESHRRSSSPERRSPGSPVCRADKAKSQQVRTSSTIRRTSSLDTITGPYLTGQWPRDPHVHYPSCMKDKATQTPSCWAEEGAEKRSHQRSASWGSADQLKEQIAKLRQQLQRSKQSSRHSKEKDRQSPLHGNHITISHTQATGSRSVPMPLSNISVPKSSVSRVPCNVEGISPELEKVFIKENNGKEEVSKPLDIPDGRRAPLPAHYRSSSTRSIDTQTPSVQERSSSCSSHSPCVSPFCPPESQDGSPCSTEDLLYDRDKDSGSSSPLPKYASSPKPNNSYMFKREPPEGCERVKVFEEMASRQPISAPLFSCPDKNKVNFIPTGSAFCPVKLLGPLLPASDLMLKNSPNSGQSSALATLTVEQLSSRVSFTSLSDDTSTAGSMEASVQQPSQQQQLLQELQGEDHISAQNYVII
Chain of UniProt Q03013 (Q03013 whole entry, looked up): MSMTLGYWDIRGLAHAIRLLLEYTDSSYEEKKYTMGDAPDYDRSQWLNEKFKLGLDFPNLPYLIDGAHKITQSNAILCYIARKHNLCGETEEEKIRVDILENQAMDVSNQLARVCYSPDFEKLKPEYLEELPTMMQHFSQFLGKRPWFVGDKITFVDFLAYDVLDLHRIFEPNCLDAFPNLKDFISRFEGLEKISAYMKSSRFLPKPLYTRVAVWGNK

Compound in the experiment: Cc1ccc(NC(=O)c2ccc(CN3CC[C@H](N(C)C)C3)c(C(F)(F)F)c2)cc1Nc1nccc(-c2cncnc2)n1 [bafetinib]
Kind of experiment: log2 fold change, soluble protein after heating vs DMSO (PISA); higher = thermal stabilisation; K562 cells, 10 uM, 30 min; active = over 0.2 and 3.5 SD of the protein, either way, in both replicates (recomputed). The method in brief:
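Soluble protein was defined as the supernatant after 21,000xg for 90 min. It came from K562 cells at 2×10^6 cells/mL given 10 μM compound for 30 min, heated in aliquots for 3 min across 48°C-58°C, pooled, and extracted in PBS with 0.5% NP-40 at 4°C, and was quantified by TMTpro 16plex LC-MS/MS with equalised channel sums. Thermal stability against control samples, from duplicates, is reported as log2 fold change.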
With HSPA8 (UniProt E9PK54), the log2 fold change was 0.096.
For FUCA1 (UniProt P04066), the log2 fold change was -1.16 (active).
As for GCSH (UniProt P23434), the log2 fold change was -0.13.
Consider IFNGR1 (UniProt P15260), for which the log2 fold change was -0.262.
GSTM4 (UniProt Q03013): the log2 fold change was 0.021.
Consider GHDC (UniProt Q8N2G8), for which the log2 fold change is -0.165.
For FUBP3 (UniProt Q96I24) the value was -0.035.
As for GLCCI1 (UniProt Q86VQ1), the log2 fold change was -0.074.
As for FAT1 (UniProt Q14517), the log2 fold change was -0.061.
For FECH isoform 2 (UniProt P22830) the value was 0.315.
Take GSTT1 (UniProt P30711): the log2 fold change is -0.019.
On to HECTD1 (UniProt Q9ULT8), for which the log2 fold change is 0.025.
FHOD1 (UniProt Q9Y613): the log2 fold change is -0.187.
For GLRX3 (UniProt O76003), the log2 fold change is -0.04.
With HDAC2 (UniProt Q92769) the figure was 0.137.
Consider HMGCR isoform 3 (UniProt P04035), for which the log2 fold change is 0.008.
As for HSPA8 (UniProt P11142), the log2 fold change is 0.008.
Regarding GLYR1 (UniProt Q49A26), the log2 fold change is 0.109.
As for HNRNPK isoform 2 (UniProt P61978), the log2 fold change was -0.03.
Consider HDAC7 isoform 5 (UniProt Q8WUI4), for which the log2 fold change is -0.023.
As for FASTKD1 (UniProt Q53R41), the log2 fold change was 0.098.
Turning to GNL1 (UniProt P36915), the log2 fold change was -0.02.
Consider GTF2E1 (UniProt P29083), for which the log2 fold change was 0.014.
